Assay results published in PubChem BioAssay (NCI).
This is part of a sample that, as a whole, favours compounds with a hit. Of some 83,000 tested, about 20% had one in any assay.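 For each line, cells grew in 96-well plates with the test compound present at a single concentration for 48 hours.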 Unmarked numbers belong to inactive results. Active and inactive are the calls of the source. Rule for the calls: active = growth percent below 10; inactive = the rest.

Assays:
Test in all cases: NCI-60 one-dose screen, 48 h (100 = growth as untreated, 0 = no growth, -100 = all killed)
Details in all cases: 10 µM unless noted
[1] = test system: HCT-15 colon
[2] = test system: HT29 colon
[3] = test system: SNB-75 CNS
[4] = test system: SNB-19 CNS
[5] = test system: U251 CNS
[6] = test system: PC-3 prostate
[7] = test system: SK-MEL-5 melanoma
[8] = test system: UACC-62 melanoma
[9] = test system: LOX IMVI melanoma
[10] = test system: SK-MEL-28 melanoma

Row | SMILES | growth [1] | growth [2] | growth [3] | growth [4] | growth [5] | growth [6] | growth [7] | growth [8] | growth [9] | growth [10]
1 | CCN(CC)c1ccc(N=C2C=CC(=O)C=C2NC(C)=O)cc1 | 90.3% | 104% | 96.7% | 116% | 87.9% | 83.6% | 88.5% | 93.2% | 80.8% | 127%
2 | c1ccc(CN=C(NCc2ccccc2)NCc2ccccc2)cc1 | 79.7% | 62.6% | 59.3% | 68.1% | 51.9% | 24.9% | 35% | 63.8% | 59.8% | 98.8%
3 | CC(=O)[C@H]1CC[C@H]2[C@@H]3C[C@H](C)C4=CC(=O)CC[C@]4(C)[C@H]3C(=O)C[C@]12C | 97.3% | 101% | 89.6% | 100% | 98.2% | 91.2% | 100% | 97.1% | 92.2% | 115%
4 | Cc1ccc(-c2csc(N)n2)cc1 | 99.9% | 93.6% | 93.2% | 98.1% | 92.9% | 91.2% | 97.1% | 99% | 101% | 110%
5 | COc1cccc(-c2nc3cc(NC(=O)c4ccc(Cl)c(C#N)c4)ccc3o2)c1 | 51.6% | -3.37% (active) | -2.82% (active) | 5.09% (active) | -12.9% (active) | 14.4% | 5.38% (active) | 38.6% | 21.9% | -7.87% (active)
6 | CC1Cc2ccccc2N1C(=O)c1ccc(C(=O)c2ccccc2)cc1 (stereo not given) | 86% | 89.4% | 94.3% | 90.5% | 63.5% | 97% | 74.2% | 73.6% | 83% | 99.5%
7 | Cc1ccc(/C=C/C(=O)c2ccc(F)cc2)s1 | 67.3% | 43.5% | 90.9% | 88% | 51.6% | 63.8% | 90.6% | 72.7% | 58.3% | 105%
8 | O=Cc1ccccc1C(=O)O | 103% | 100% | 99.4% | 107% | 96.9% | 96.1% | 101% | 100% | 101% | 106%
9 | CCCCN1c2nc3ccccc3cc2Sc2cc3ccccc3nc21 | 94.9% | 95.2% | 107% | 107% | 109% | 78.6% | 82.1% | 91.7% | 103% | 116%
10 | O=C(O)C1CCN(S(=O)(=O)c2ccc(-c3ccccc3)cc2)CC1 | 107% | 111% | 102% | 103% | 104% | 80.9% | 108% | 94.5% | 103% | 91.4%
11 | CC1CN(C2CCCCC2)C(=O)NC1=O (stereo not given) | 104% | 105% | 93.4% | 97.4% | 110% | 94% | 105% | 87.5% | 101% | 116%
12 | COc1ccc(NC(=O)c2ccc(-c3ccccc3)cc2)c(C(N)=O)c1 | 97.1% | 99.9% | 112% | 94.2% | 98.4% | 93.1% | 101% | 91.5% | 96.6% | 108%
13 | CN[C@@H]1C(OC2[C@H](O[C@H]3[C@H](O)[C@@H](O)[C@H](N=C(N)N)[C@@H](O)[C@@H]3N=C(N)N)OC(C)[C@]2(O)CO)OC(CO)C(O)C1O (stereo not given in full) | 112% | 98.5% | 103% | 113% | 103% | 108% | 105% | 114% | 104% | 104%
14 | c1ccc(-c2n(Cc3ccc4ccccc4c3)cc[n+]2Cc2ccc3ccccc3c2)cc1 | 15.2% | -83.8% (active) | -29.5% (active) | -32.4% (active) | -93.5% (active) | -58.8% (active) | -98.4% (active) | -80% (active) | -92.5% (active) | -84.2% (active)
15 | O=C(Nc1ccccc1)c1cc(-n2cnc([N+](=O)[O-])c2)cc(-n2cnc([N+](=O)[O-])c2)n1 | 114% | 107% | 98.9% | 106% | 101% | 88.8% | 95.6% | 103% | 94.2% | 122%
16 | O=C(/C=C/c1cccc(Nc2ccnc3cc(Cl)ccc23)c1)c1ccc(Cl)cc1 | 54.8% | 21.8% | 67.6% | 63.2% | 49.9% | 62.9% | 39.6% | 50.2% | 11.2% | 71%
17 | O=C(COc1cccc(/C=C2\Oc3ccc4ccccc4c3C2=O)c1)c1ccc(Cl)cc1 | 72.4% | 103% | 90.5% | 92% | 61.5% | 77.5% | 89.3% | 82.8% | 10.6% | 113%
18 | O=C(C(=O)c1cc(Br)ccc1O)c1cc(Br)ccc1O | 54% | 93.7% | 59.8% | 37.9% | 43.6% | 46.5% | 14.7% | 11.7% | 39.1% | 51.1%
19 | CCCCCCCCCCOC(C)=O | 107% | 106% | 80.7% | 108% | 108% | 93.4% | 107% | 103% | 108% | 110%
20 | Cc1cc2c(cc1C)[n+](Cc1ccc3ccccc3n1)cn2Cc1ccc2ccccc2n1 | 66.2% | -14.5% (active) | -1.25% (active) | 16.4% | 7.2% (active) | -7.23% (active) | -93.1% (active) | -38.1% (active) | -56.9% (active) | 10.2%
21 | CN(C)CCCN=c1cc2c(=O)n(CCCN(C)C)c(=O)c3c(NCCCN(C)C)cc4c(O)n(CCCN(C)C)c(=O)c1c4c3-2 | 13.7% | -42.2% (active) | -66.9% (active) | 10.7% | 3.63% (active) | 12.1% | -82.4% (active) | -49.3% (active) | -42.3% (active) | -48.6% (active)
22 | COc1cc(/C=C/C(=O)C(C(=O)/C=C/c2ccc(OC(=O)CCNC34CC5CC(CC(C5)C3)C4)c(OC)c2)C(=O)CCNC23CC4CC(CC(C4)C2)C3)ccc1OC(=O)CCNC12CC3CC(CC(C3)C1)C2 (stereo not given) | -18.2% (active) | -71.6% (active) | -32.3% (active) | 39.2% | 7.57% (active) | 13.6% | -36.8% (active) | 20.2% | -72.7% (active) | -8.59% (active)
23 | CC(=O)OC1Oc2cc(C)c(C)cc2-c2oc(=O)c(-c3ccccc3)cc21 (stereo not given) | 6.95% (active) | -23.7% (active) | -1.15% (active) | 26.9% | 13.2% | -11.4% (active) | 16.7% | 14.2% | 41.9% | 49%
24 | CC[C@@H](C)/C=C(C)/C=C/C(=O)c1c(O)c(-c2ccc(O)cc2)cn(OC2CC(=O)CCC(C)OC(=O)CC2O)c1=O (stereo not given in full) | 26.8% | 29.5% | 18% | 22.9% | 11.1% | 34% | -22.7% (active) | -13.1% (active) | 2.2% (active) | 34%
25 | CSc1nc(-c2ccc(O)cc2O)c2c(=O)[nH]c(Nc3ccc(S(=O)(=O)Nc4nc(C)cc(C)n4)cc3)nc2n1 | 104% | 113% | 73.1% | 96.1% | 100% | 88% | 109% | 92.7% | 99% | 97.8%
26 | COc1ccc2cc(C3=CC(=O)CCC3)ccc2c1 | 99.2% | 86.7% | 95.1% | 92.1% | 102% | 91.3% | 94.3% | 77.1% | 91.1% | 115%
